Mito fusion act = inhibitors of mitochondrial division or activators of mitochondrial fusion; AID 485298; 320,000 tested, 0.23% active; S. cerevisiae fusion-defective mutant growth rescue, CellTiterGlo 48 h; Potency, µM (titrated, usually from 46.1 µM), for the others: at the highest dose growth rescue (activation), actives largely listed as activators; further: % of control where 0% means no effect; nearly all actives have a fitted effect of over 45% in size
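Growth-rescue viability read-out: after 48 h at the non-permissive 37C in glycerol/ethanol YPEG, yeast mitochondrial fusion mutants are measured by CellTiterGlo luminescence; compounds (23 nl pinned per well) restoring growth score as division inhibitors or fusion activators.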
TDP-43 yeast inh = rescues yeast growth from TDP-43 toxicity; TDP-43 expressing yeast growth rescue, BacTiter-Glo, 24 h; Potency, µM (series often up to 46.1 µM), for inactives: at the highest dose growth rescue (activation), hits mostly activators; 410,000 tested, 1.8% active; AID 652104; further: % of control where 0% means no effect; nearly all actives have a fitted effect of over 50% in size
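Yeast expressing TDP-43 (pregrown in raffinose, seeded at OD600=0.02 in galactose medium) exposed to compounds 24 hr at 30 deg C. Growth read by BacTiter-Glo luminescence; rescue of toxicity appears as increased signal.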
FUS yeast rescue = FUS proteinopathy suppression in yeast. Potency, µM (top dose mostly 76.6 µM), actives largely listed as activators. 390,000 tested, 0.24% active. AID 1347120. S. cerevisiae FUS-expressing, growth rescue, OD600, 24 h;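 further: plate controls were DMSO vehicle for no effect and reference control for full effect; nearly all actives have a fitted effect of over 55% in size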
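Quantitative HTS measuring growth restoration of FUS-toxic yeast. Galactose-induced cells (OD 0.005) were exposed 24hr at 30C to compounds at several concentrations, then absorbance at 600 nm was recorded.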
aSyn yeast inh = rescues yeast growth from alpha-synuclein toxicity; Yeast expressing alpha-synuclein, growth rescue, BacTiter-Glo, 24 h; Potency, µM (highest dose often 46.1 µM), without a hit: at the top dose growth rescue (activation), usual class: activators; 370,000 tested, 0.14% active; further: % of control where 0% means no effect; nearly all actives have a fitted effect of over 65% in size
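Screening used galactose-induced yeast with toxic alpha-synuclein levels, exposed to compound for 24 hr at 30 deg C. Cell growth, read with BacTiter-Glo luminescence, gave the measured signal.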
Abeta rescue = restores growth of yeast expressing A-beta42 peptide; 410,000 tested, 0.063% active; AID 1347071; yeast expressing A-beta42, growth rescue, OD600, 48 h; response scale: 0% DMSO, 100% iron-clioquinol control; Potency, µM (series often up to 46.1 µM), most hits filed as activators; further: nearly all actives have a fitted effect of over 55% in size
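Growth rescue measured by 600 nm absorbance after 48 h yeast culture at 30 C with compound. Values normalized between DMSO and an equimolar ferric chloride plus clioquinol control.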
Numbers without * were called inactive; i = inactive; u = inconclusive; x = not tested or not shown; [ ] = dose if it differs, or a comment. The list is not random: actives were taken first. Their share in the collection is about 2.2%. The call rests on the fitted dose curve; in most records, active means well fitted curve in the direction sought with a large enough effect; inconclusive means small, poorly fitted or top-dose-only effect, or another doubt; inactive means no such curve, though single readings can be large; an effect the other way counts as inactive or inconclusive. Potency means the concentration at half of the fitted maximal effect.

SMILES	Mito fusion act	TDP-43 yeast inh	FUS yeast rescue	aSyn yeast inh	Abeta rescue
Cc1c(-c2nsc(NC(=O)c3cccs3)n2)nnn1-c1ccc(F)cc1	x	19%	i	x	i
Cc1nc(N2CCOCC2)c2c(C(=O)N3CCN(c4ccc(Cl)cc4)CC3)c(C)oc2n1	x	0%	i	x	i
CC1Cc2nc(SCC(=O)NCC3CCCO3)n(-c3ccccc3)c(=O)c2S1 (configuration not stated)	x	-2%	i	22µM*	i
CCc1sc(C(=O)NCc2ccco2)cc1C	4%	24%	i	5%	i
CCCNC(=O)C1(C)CCCN(C(=O)C2(c3ccc(Cl)cc3)CCCC2)C1 (configuration not stated)	x	35µM*	i	6%	i
CCOc1ccc(C(=O)N2CCC(c3noc(-c4ccc(S(=O)(=O)N5CCCC5)cc4)n3)CC2)cc1	x	1%	16µM*	x	i
O=C(Nc1ccc(Cl)c(Cl)c1)N1CCC(c2ccccc2)C1 (configuration not stated)	x	35µM*	i	x	i
Cc1cccc(-n2c(=O)c3ccccc3n(Cc3ccccc3)c2=O)c1	x	22µM*	i	x	i
N#C/C(=N\Nc1cccc(C(F)(F)F)c1)C(=O)c1ccsc1	u	10µM*	i	-24%	i
C=C1C=C(C(F)F)n2ncc(C(=O)N3CCCCC3)c2N1	x	x	x	-1%	x
CC[N+](C)(C)c1ccc(/C=C/c2ccc3ccccc3n2)cc1	x	x	x	-65%	x
COC(=O)c1cn(NC(=O)c2cnccn2)c(=O)c2ccccc12	-15%	u	i	22µM*	i
Cn1c(NCC2CCCCC2)nc2cc(-c3ccsc3)sc2c1=O	x	20µM*	i	11%	i
CC1CCN(C(=O)CSc2nc(-c3ccccc3)no2)CC1	x	u	i	x	i
CSc1cccc(NC(=O)Nc2ccccc2OCc2cc(=O)n3cc(C)ccc3n2)c1	x	20%	i	x	i
COC(=O)[C@]1(CNS(=O)(=O)C2CC2)CC(=O)N(C)[C@@H]1c1ccccc1	x	x	i	x	x
CC(C)(C)OC(=O)NCCCC[C@H](NC(=O)c1[nH]cnc1C(=O)Nc1ccccc1)C(=O)OC(C)(C)C	1%	3%	u	-6%	i
O=c1[nH]c(=S)[nH]c2c1C(c1ccc(F)cc1)OC(CCC(F)(F)F)C2 (configuration not stated)	x	2%	i	-1%	i
CC(C)(C)S(=O)N1Cc2cc(C(=O)NCc3ccc4c(c3)OCO4)nc(-c3cccc(-c4cc5ccccc5o4)c3)c2[C@@H]1CCO (some centres not stated)	x	-10%	28µM*	-18%	i
Cc1cc(C)n(-c2nc(Nc3ccccc3C)nc(-n3nc(C)cc3C)n2)n1	11%	x	x	x	x
CCC(=O)Nc1sc2c(c1C#N)CC(C)(CC)OC2 (configuration not stated)	2%	11µM*	i	x	i
Cc1cc(C)cc(NC(=O)COC(=O)CCC2CCCC2)c1	4%	13µM*	i	1%	i
Cc1ccc(C)c2sc(N3CCN(C(=O)c4ccc([N+](=O)[O-])o4)CC3)nc12	20µM*	-54%	i	-6%	i
Cc1ccc(C)c(CNC(=O)c2sc3ncnc(N(C)C4CCCCC4)c3c2C)c1	x	22µM*	i	x	i
CC(C)c1cccc(NC(=O)COC(=O)c2ccccc2OCc2cccc(Br)c2)c1	x	x	x	3%	x
SMILES	Mito fusion act	TDP-43 yeast inh	FUS yeast rescue	aSyn yeast inh	Abeta rescue
Cc1ccc(/C=C/c2onc(C)c2S(=O)(=O)N2CCC(C(=O)N3CCC(N(C)C(C)C)CC3)CC2)cc1	x	15%	i	x	i
COc1cc([C@H]2OC[C@H]3[C@@H]2CO[C@H]3c2ccc(O)c(OC)c2)ccc1O	x	20%	i	1%	i
COc1cccc(N2CCN(C(=O)c3cnc4c(C)cccn4c3=O)CC2)c1	x	-17%	i	x	i
O=C(COc1ccc(Br)cc1)NCC1COc2ccccc2O1 (configuration not stated)	14%	25µM*	i	u	i
CC1CCN(C(=O)C(C)OC(=O)CSc2ccc([N+](=O)[O-])cc2)CC1 (configuration not stated)	-1%	35µM*	i	-10%	i
CCSc1nc2ccccc2n1Cc1ccccc1F	1%	14µM*	i	-11%	i
CCCCN(CC)C(=O)c1cc2c(=O)n3cccc(C)c3nc2s1	18%	35µM*	i	-2%	i
O=c1cc(O)c2ccc(O)cc2o1	1%	14µM*	i	u	i
O=C(CSc1nnnn1-c1cccc2c1CCCC2)N1CCCC1	-1%	20µM*	i	3%	i
CN1[C@@H](Cc2ccccc2)COc2cccc(F)c2S1(=O)=O	x	x	i	x	x
OCCN1CCN(c2ncnc3c2ncn3[C@H]2CN(Cc3ccc4c(c3)OCO4)C[C@@H](CO)O2)CC1	x	17%	i	-2%	i
CCC1(C)Cc2c(sc(NC(=O)CCC(=O)O)c2C#N)CO1 (configuration not stated)	4%	-5%	i	-5%	i
O=C(Cc1cccs1)NNC(=S)NC(=O)c1ccco1	-8%	u	i	u	10µM*
Cn1nc(-c2ccccc2)c(CO)c1Oc1cccc(C(F)(F)F)c1	-4%	11µM*	i	4%	i
CC(C)(C)S(=O)N1Cc2cc(C(=O)NCC(F)(F)F)nc(-c3cccc(-c4cccc(F)c4)c3)c2[C@@H]1CCO (some centres not stated)	x	16%	22µM*	-2%	i
CCc1nn(CCCC(=O)N2CCN(c3cc(Cl)ccc3C)CC2)c(=O)c2cc3occc3n12	x	35µM*	u	x	i
Cc1sc(NC(=O)c2ccco2)c(C(c2cccnc2)N2CCN(CCO)CC2)c1C (configuration not stated)	4%	23%	i	-7%	i
COc1ccc(CNC(=O)[C@@H](Cc2ccccc2)NC(=O)CC[C@H]2O[C@@H](n3ccc(=O)[nH]c3=O)[C@H](O)[C@@H]2O)cc1	x	18%	i	-1%	i
CCc1nn(CCCC(=O)N2CCN(c3cccc(OC)c3)CC2)c(=O)c2cc3occc3n12	x	5%	i	x	i
COc1ccc(CNc2ncnc3c2nc2n3CCCC2)cc1	x	28%	i	x	i
O=C(CN1CCc2onc(-c3ccc(-n4cc(C5=CCCCC5)nn4)cc3)c2C1=O)N1CCOCC1	x	x	i	x	x

Screens deposited in PubChem BioAssay by National Center for Advancing Translational Sciences (NCATS).
